# In PubChem BioAssay (EPA / NIEHS):
# A structure can be active in one record and inactive in another. Active and inactive are the calls of the source. Rule for the calls: active = hit-call score of the fitted dose curve at least 0.9, where 1 is the maximum; inactive = score below 0.9.
# Assay: CCTE_Shafer_MEA_dev_inter_network_spike_interval_mean: CCTE's Neural Network Formation Assay for Mean Inter-network Spike Interval, Shafer Lab (AID 2284047);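 for AC50: potency for a decrease in mean inter-network spike interval below DMSO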
# Experimental: CCTE_Shafer_MEA_dev assay is conducted using Axion Biosystems 48 well microelectrode array (MEA) plates and Maestro recording system. Each well of the MEA plate contains a grid of 16 microelectrodes embedded in the culture surface. Electrically active cells, such as neurons, can be cultured over the electrodes, and electrical activity in these cells can be recorded extracellularly. The spontaneous firing of neurons is captured from each electrode on a microsecond timescale providing both temporally and spatially precise data. […] The CCTE_Shafer_MEA_dev assay uses primary cultures of rat cortical neurons. Recordings are made on days post-plating 5, 7, 9 and 12. As these cultures mature over time, neural networks develop functional activity and form cohesive networks in which electrical activity can be highly coordinated. CCTE_Shafer_MEA_dev_inter_network_spike_interval_mean is 1 of 19 assay components of the CCTE_Shafer_MEA_dev assay. It measures the average time interval between network spikes (temporally-clustered groups of actional potential firing across multiple electrodes) as the average time between peaks of consecutive network spikes during a recording in a microelectrode array (MEA) using Axion Biosystems Maestro 768 channel amplifier with the AxIS adaptive spike detector. To collapse across multiple recordings made on days post-plating 5, 7, 9 and 12, the trapezoidal area-under-the-curve of the component is calculated.Data from the assay component CCTE_Shafer_MEA_dev_inter_network_spike_interval_mean was analyzed into 1 assay endpoint. This assay endpoint, CCTE_Shafer_MEA_dev_inter_network_spike_interval_mean, was analyzed in the negative analysis fitting direction relative to DMSO as the negative control and baseline of activity. Using a type of functional reporter, gain or loss-of-signal activity can be used to understand electrical activity.
# On the day prior to culture, each well was coated thoroughly with 150 uL of 0.05% polyethyleneimine (PEI, Sigma Cat P3143) in 50 mM HEPES (Sigma Cat H7523) at a pH of 8. The plate was incubated at 37C for one hour. PEI was rinsed out with 500 uL of sterile water three times. Plates were stored at 4C until the day of culture. This culture was plated at a seeding density of 1.5 x 10^5 cells/well on a 48-well MEA plate, prepared as described above. Cells were administered via a 25 uL media/laminin ([…]; Sigma Cat L2020-1MG) drop directly onto the microelectrode array, as adding the cells with the laminin results in better attachment than pre-coating with laminin. After 2 hours, an additional 475 uL of cortical media was added and the cells returned to the incubator. Exposure starts at day 0 of plating and is continued over twelve days of network development until the experiment is terminated. Cells are fed with fresh medium on DIV 5 and 9, following the recordings on those days. The entire volume of media in the well is exchanged and any vehicle or compound treatment is renewed. Complete details are found in OP-NHEERL/ISTD/SBB/TJS/2015-03-r0 (available on request, email shafer.tim@epa.gov). Measurement of the electrical activity is non-invasive, and recordings can be made from the same plate over multiple different days of the culture. In cortical neurons, this allows for the measurement of extracellular action potentials over the period during which networks form in the MEA plate.
SMILES,AC50,outcome
CC1(C)C(C=C(Cl)Cl)C1C(=O)O[C@H](C#N)c1cccc(Oc2ccccc2)c1 (stereo not given in full),1.03 µM (active),
C/C(=C/C=C/[C@@H](C)C(=O)O)[C@H]1CN[C@H](C(=O)O)[C@H]1CC(=O)O,0.16 µM (active),inactive
C[n+]1ccc(-c2ccccc2)cc1,,inactive
[CH3][Hg][Cl],0.0057 µM (active),
c1ccc2c(c1)cc1ccc3cccc4ccc2c1c34,,inactive
CN[C@]1(c2ccccc2Cl)CCCCC1=O,,inactive
CP(=O)(O)CCC(N)C(=O)O (stereo not given),,inactive
CC(C)CCCCCCCOP(=O)(Oc1ccccc1)Oc1ccccc1,,inactive
Cc1ccc(OP(=O)(Oc2ccc(C)cc2)Oc2ccc(C)cc2)cc1 (tested in a mixture with another compound),,inactive
CCC1(c2ccccc2)C(=O)NC(=O)NC1=O,,inactive
CCOP(=O)(Oc1cnc(C(C)(C)C)nc1)OC(C)C (stereo not given),,inactive
CCOP(=O)(OCC)SCSC(C)(C)C,,inactive
CNC(=N[N+](=O)[O-])NCC1CCOC1 (stereo not given),,inactive
CC1(C)[C@H](C=C(Cl)Cl)[C@@H]1C(=O)O[C@@H](C#N)c1cccc(Oc2ccccc2)c1,,inactive
COC(=O)[C@H]1[C@@H](OC(=O)c2ccccc2)C[C@@H]2CC[C@H]1N2C,,inactive
CP(=O)(O)CC[C@H](N)C(=O)O,,inactive
CCOP(=O)(O)OCC (tested in a mixture with another compound),,inactive
CC1(C)[C@H](C=C(Cl)Cl)[C@H]1C(=O)OCc1c(F)c(F)cc(F)c1F,,inactive
COP(=O)(OC)SCN1C(=O)c2ccccc2C1=O,,inactive
CCOP(=S)(OCC)SCS(=O)C(C)(C)C (stereo not given),,inactive

SMILES,AC50,outcome
CCOP(=O)(OCC)OC(Cl)C(Cl)(Cl)Cl (stereo not given),,inactive
C=CCN1CC[C@]23c4c5ccc(O)c4O[C@H]2C(=O)CC[C@@]3(O)[C@H]1C5,,inactive
C[n+]1ccc(-c2cc[n+](C)cc2)cc1,0.76 µM (active),
Brc1ccc(Oc2cc(Br)c(Br)cc2Br)c(Br)c1,,inactive
[Cd+2].[Cl-].[Cl-],0.014 µM (active),
O.O.O.O.O.[Cd+2].[Cd+2].[Cl-].[Cl-].[Cl-].[Cl-],0.0384 µM (active),
CC1(C)C(C=C(Cl)c2ccc(Cl)cc2)C1C(=O)OC(C#N)c1ccc(F)c(Oc2ccccc2)c1 (stereo not given),4.11 µM (active),
O=C(O)CNCP(=O)(O)O,,inactive
Cn1nc(C(F)(F)F)c(CS(=O)(=O)C2=NOC(C)(C)C2)c1OC(F)F,,inactive
CC(=O)[O-].[Tl+],,inactive
Brc1ccc(Oc2ccc(Br)cc2Br)c(Br)c1,,inactive
C#CCN(C)[C@H](C)Cc1ccccc1,,inactive
C[C@H](N)Cc1ccccc1,,inactive
CC1(C)[C@H](C(=O)O[C@H](C#N)c2cccc(Oc3ccccc3)c2)[C@@H]1C=C(Br)Br,,inactive
O=[As]O,,inactive
CC1(C)[C@@H](C=C(Cl)Cl)[C@@H]1C(=O)O[C@@H](C#N)c1ccc(F)c(Oc2ccccc2)c1,,inactive
CC(=O)[O-].CC(=O)[O-].O.O.O.[Pb+2],,inactive
CC1CCCC1.[C-]#[O+].[C-]#[O+].[C-]#[O+].[Mn],,inactive
[CH3][Sn]([CH3])[CH3],,inactive
